Screens as filed in PubChem.
GDH-TPI inh = counter-screen for M. tuberculosis FBA inhibitors: GDH-TPI coupled enzymes | 360,000 compounds, 1.2% hits | AID 588335 | GDH-TPI coupled enzyme counterscreen, NADH absorbance | inhibition, % at 4.8 µM; in the data active = inhibition above about 30%
Mtb UGM inh = Mtb UDP-galactopyranose mutase inhibition. purified UGM, fluorescence polarization probe displacement. inhibition, % at 10 µM. 320,000 compounds, 0.06% hits; in the data active = inhibition above about 10%, passing the limit was not always enough
FBA Mtb inh = inhibits M. tuberculosis FBA enzyme; inhibition, % at 1 µM; 360,000 compounds, 2.3% hits; purified M. tuberculosis FBA, fluorescence read-out; AID 588726; P9WQA3; in the data active = inhibition above about 27%
Target sequence (P9WQA3 whole entry, looked up): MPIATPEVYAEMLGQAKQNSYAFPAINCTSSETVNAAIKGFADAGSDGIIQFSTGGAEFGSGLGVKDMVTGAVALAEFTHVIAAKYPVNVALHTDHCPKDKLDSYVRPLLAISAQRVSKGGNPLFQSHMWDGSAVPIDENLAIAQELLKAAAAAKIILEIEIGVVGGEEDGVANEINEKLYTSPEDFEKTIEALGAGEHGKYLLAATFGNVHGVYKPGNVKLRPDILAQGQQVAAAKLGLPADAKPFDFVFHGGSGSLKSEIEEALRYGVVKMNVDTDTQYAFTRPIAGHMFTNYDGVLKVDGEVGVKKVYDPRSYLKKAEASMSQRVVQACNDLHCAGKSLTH
Rv3671c protease = inhibitors of M. tuberculosis serine protease Rv3671c; P9WHR9; inhibition, % at 5.96 µM; 320,000 compounds, 0.048% hits; in the data active = inhibition above about 38%;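 also: extracellular domain of Rv3671c used as enzyme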
Each line names hits and unclear results; the compound was inactive in the other large screens. An excerpt weighted towards active compounds, which were near 3.5% of everything screened.

COc1cc(=O)n(C)c2cc(N(C)C)ccc12	GDH-TPI inh 33, FBA Mtb inh 156
Nc1ccc(-c2cn3cccnc3n2)cc1	GDH-TPI inh 37.8 (no result: Mtb UGM inh, Rv3671c protease)
O=C1OCCN1C(=O)[C@H]1[C@H](c2ccc([N+](=O)[O-])cc2)C(c2ccc(F)cc2)=NN1c1ccc(Br)cc1	none (no result: Mtb UGM inh, Rv3671c protease)
Cc1csc(NC(=O)/C=C/c2ccc3c(c2)OCO3)n1	GDH-TPI inh 35
CC(=O)Nc1ccc(-c2ccnc3c2CC(C)(C(=O)NCc2ccc(N(C)C)cc2)O3)cc1 (stereo unspecified)	none (no result: Mtb UGM inh, Rv3671c protease)
CS(=O)(=O)c1ccc2nc(NC(=O)c3ccccc3Br)sc2c1	none
CCOc1cc(/C=N\NC(=O)c2c(C)nc3ccccn23)ccc1O	GDH-TPI inh 48
CS(=O)(=O)c1ccc2sc(NC(=O)c3cc4ccccc4o3)nc2c1	GDH-TPI inh 72
O=C(NCc1cccs1)c1cc2c(s1)-c1ccccc1OC2	FBA Mtb inh active
O=C(Cc1ccccc1)NCC(=O)Nc1cccc(Cl)c1	none
COc1ccc(C(CNC(=O)CNC(=O)c2ccccc2Cl)N2CCCC2)cc1 (stereo unspecified)	none
COc1ccc(-c2nn(-c3ccccc3)cc2/C=N/NS(=O)(=O)c2ccccc2)cc1	none
C=CCOc1cccn2c(N(C=O)Cc3ccc(OC)cc3)c(CC)nc12	none (no result: Mtb UGM inh, Rv3671c protease)
CC1CC(=O)C2=C(C1)Nc1nc3ccccc3n1C2c1cccnc1 (stereo unspecified)	FBA Mtb inh 165
Cc1ccccc1NC(=O)NC1(C(=O)N2CCN(C)CC2)CCCCC1	none
O=C(Nc1ccc(-c2nc3ccccc3[nH]2)cc1)c1ccco1	GDH-TPI inh 42
COCCNC(=S)N/N=C(\C)c1ccc(Cl)s1	GDH-TPI inh 45
S=C(NCc1ccco1)N/N=C/c1ccc(Cl)cc1	none
O=C(N/N=C/c1ccc(O)c([N+](=O)[O-])c1)C(O)(c1ccccc1)c1ccccc1	GDH-TPI inh 35.3
Cc1ccc(N(CC(=O)N2CCCCCC2)S(=O)(=O)c2ccccc2)cc1	none
O=C(COc1ccccc1)Nc1cccc(-c2cn3cccnc3n2)c1	FBA Mtb inh active
COc1ccccc1[C@H]1C(c2ccccc2)=NN(c2ccccc2)[C@@H]1CO	FBA Mtb inh 79 (no result: Mtb UGM inh, Rv3671c protease)
O=C(Nc1cccc(-c2nc3ncccc3o2)c1)c1ccccc1	none
O=C1OCCN1C(=O)[C@H]1[C@H](c2ccccc2)C(c2ccccc2)=NN1c1ccc(Br)cc1	FBA Mtb inh 43 (no result: Mtb UGM inh, Rv3671c protease)
CCOC(=O)c1sc2nc(CC(=O)OC)nc(NCCN3CCOCC3)c2c1C	none (no result: Mtb UGM inh, Rv3671c protease)
CC1C(=O)OC2C1CCC1(C)C3(C)C(=O)C=CC213 (stereo unspecified)	none (no result: Mtb UGM inh, Rv3671c protease)
O=C(NCC(=O)N(Cc1cccs1)C(C(=O)NC1CCCC1)c1cccnc1)c1ccco1 (stereo unspecified)	FBA Mtb inh 117
CN(CC(=O)Nc1ccccc1Cl)CC(=O)N(C)c1c(N)n(Cc2ccccc2)c(=O)[nH]c1=O	none
CC1(CC(=O)O)C(=O)N=C2C=CC=CN21 (stereo unspecified)	FBA Mtb inh 167 (no result: Mtb UGM inh, Rv3671c protease)
C[C@H](CO)N1C[C@H](C)[C@@H](CN(C)S(C)(=O)=O)OCc2cnnn2CCCC1=O	none (no result: Mtb UGM inh, Rv3671c protease)
O=C(O)c1cccc(Cn2c(Cl)c(/C=N/NC(=O)c3ccccc3Cl)sc2=O)c1	GDH-TPI inh 41
CCc1cc2c(=O)c(-c3cnn(-c4ccccc4)c3)coc2c(CN2CCOCC2)c1O	none
CCSc1nc2ccccc2c(=O)n1CCc1ccc(OC)c(OC)c1	none
CC(C)(CNS(=O)(=O)c1ccc2ccccc2c1)N1CCOCC1	none
S=C(Nc1ccc(Oc2ccccc2)cc1)N1CCN(c2ccccn2)CC1	none
O=c1oc2c(CN3CCOCC3)c(O)ccc2c2c1CCCC2	FBA Mtb inh active
COc1ccc(OC)c(/C=C/C(=O)N2CCN(S(=O)(=O)c3cc(C)ccc3C)CC2)c1	none
Cc1nn(-c2ccccc2)c2c1cc1c(=O)n(C)c(=O)nc-1n2-c1ccccc1F	FBA Mtb inh 164
C/C(=N\Nc1ccc(C(=O)O)cc1)c1ccc(S(=O)(=O)NCc2ccco2)cc1	GDH-TPI inh 54
O=C1OCCN1C(=O)[C@H]1[C@H](c2ccccc2)C(c2ccc(F)cc2)=NN1c1ccc(Br)cc1	FBA Mtb inh 35 (no result: Mtb UGM inh, Rv3671c protease)
CCc1nc(-c2ccc(-c3ccc(OC)cc3)nc2OC)no1	FBA Mtb inh 152
CCOC(=O)c1nnc(-c2cccs2)nc1Oc1ccccc1C(=O)OC	none
COCCNC(=S)N1CCC2CC1c1c(Cl)cccc12 (stereo unspecified)	none (no result: Mtb UGM inh, Rv3671c protease)
Nc1n[nH]c(N)c1N=Nc1ccccc1F	GDH-TPI inh 38.0
Nc1c(C(=O)NC2CCCC2)c2nc3ccccc3nc2n1N	none
O=C(NCc1ccco1)c1cnc2n(c1=O)CCS2	none
CC1(C)CC(=O)C=C(c2ccc3c(c2)OCO3)C1	GDH-TPI inh 32.8
CCn1c(=O)ccc2cc([N+](=O)[O-])ccc21	none
Cn1cc(Cc2ccc(C(=O)N3CCCCC3)cn2)c2ccccc21	none (no result: Mtb UGM inh, Rv3671c protease)
CCOc1ccccc1/C=C(\C#N)C1=CCCC1	none
O=c1c(Cl)c(N2CCC3(CC2)OCCO3)cnn1C12CC3CC(CC(C3)C1)C2	none
O=C1/C(=C\c2ccc(Br)cc2)SC(=S)N1NS(=O)(=O)c1ccccc1	none
O=C1c2c(O)cc(O)cc2O[C@@]12c1c(cc(O)c3c1O[C@H](c1ccc(O)cc1)[C@@H](O)C3)O[C@@H]2c1ccc(O)cc1	GDH-TPI inh 36
COc1ccc(C2C=C(c3cccs3)Nc3nc(CCCO)nn32)cc1 (stereo unspecified)	Mtb UGM inh 29 (no result: GDH-TPI inh, FBA Mtb inh)
O=C1/C(=C/c2cccnc2)SC(=S)N1NS(=O)(=O)c1ccccc1	GDH-TPI inh 34
COc1ccc(CNC(=O)c2ccc(=O)oc2)cc1OC	GDH-TPI inh 59.6
OC(CNC1CCCCC1)CON=C1CCSc2c(Cl)cccc21 (stereo unspecified)	none (no result: Mtb UGM inh, Rv3671c protease)
CC(C)(C)c1nnc(N/N=C/c2ccccc2O)n(N)c1=O	GDH-TPI inh 36
CCN(Cc1ccccc1)S(=O)(=O)c1c(C)[nH]c(C)c1C(=O)N1CCCCC1	none
CCCn1c(SCC(=O)Nc2nonc2C)nnc1-c1ccoc1C	FBA Mtb inh active
CCN(C(=O)CCN1C(=O)S/C(=C\c2ccccc2)C1=O)C1CCS(=O)(=O)C1 (stereo unspecified)	GDH-TPI inh 43
CCn1c(CN2CCOCC2)nnc1SCC(=O)Nc1cccc(C)c1	none
C[C@H](CO)N1C[C@H](C)[C@@H](CN(C)C(=O)CN2CCOCC2)Oc2ncc(-c3cncnc3)cc2C1=O	none (no result: Mtb UGM inh, Rv3671c protease)
O=C(NCc1ccc(F)cc1)c1ccc(CS(=O)(=O)Cc2ccc(F)cc2)o1	none
COC(=O)c1nc(-c2ccc(C)cc2)oc1N(C)C	FBA Mtb inh 115
COC(=O)c1ccc(O)cc1	none (no result: Mtb UGM inh, Rv3671c protease)
CC(C)(C)[C@@H]1COC(=O)[C@H](Cc2ccc(F)cc2)C/C=C\C[C@H](CC(=O)N(CCO)Cc2ccccc2)C(=O)N1	none
C/C(=N\Nc1ccc(C(=O)O)cc1)c1ccc(Br)cc1	GDH-TPI inh 56
CC[C@]12C(=O)N(C)C[C@H]([C@@H]3C(=O)N(C)C(=O)[C@@H]31)N2C(=O)c1ccc(Cl)c(Cl)c1	none (no result: Mtb UGM inh, Rv3671c protease)
CC(C)NC(=O)C1(C)CCN1C(=O)c1cccc(F)c1 (stereo unspecified)	none (no result: Mtb UGM inh, Rv3671c protease)
O=C1NC2(CCCCCC2)C(=O)N1Cc1ccccc1Cl	none
COc1ccc(S(=O)(=O)NC(=O)C2(C)CCN2C(=O)C(C)(C)c2ccccc2)cc1 (stereo unspecified)	none (no result: Mtb UGM inh, Rv3671c protease)
Cc1ccc(-n2nc3c4c(cccc4c2=O)-c2ccccc2-3)cc1	GDH-TPI inh 33
O=C(O)CCn1c2ccccc2c2nc3ccccc3nc21	GDH-TPI inh 31
COc1ccc(C(=O)N/N=C/c2sc(=O)n(Cc3cccc(C(=O)O)c3)c2Cl)cc1	GDH-TPI inh 36
Cc1cccc(-n2c3nc(=O)[nH]c(=O)c-3cc3c(C)nn(-c4ccccc4)c32)c1C	FBA Mtb inh active
